Records with an inconclusive call do not appear. Activity calls are given as the source filed them. The call rests on the fitted dose curve; in most records, active means well fitted inhibition curve with a large enough effect; inconclusive means small, poorly fitted or top-dose-only effect, or effect the other way; inactive means flat fitted curve, though single readings scatter.
molecular target: Pyruvate kinase (Leishmania mexicana) (UniProt Q27686); assay: Confirmation Assay for Inhibitors of Leishmania Mexicana Pyruvate Kinase (LmPK): for Probe SAR; details: purified LmPK, ATP generation, Kinase-Glo luminescence; series mostly up to 57.5 µM; activity change, negative = inhibition: at the top concentration;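 on activity change, negative = inhibition: plate controls were uninhibited enzyme for no effect and no enzyme wells for full effect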
Summary of the method: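 Purified LmPK (0.1 nM) converted ADP (0.1 mM, ~10-fold below Km) plus PEP (0.5 mM, at Km) to ATP over 1 h at room temperature in pH 7.2 imidazole buffer. Generated ATP was read by luciferase luminescence.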
Potency means the concentration at half of the fitted maximal effect.

Sequence of Pyruvate kinase (Leishmania mexicana) (Q27686 whole entry, looked up): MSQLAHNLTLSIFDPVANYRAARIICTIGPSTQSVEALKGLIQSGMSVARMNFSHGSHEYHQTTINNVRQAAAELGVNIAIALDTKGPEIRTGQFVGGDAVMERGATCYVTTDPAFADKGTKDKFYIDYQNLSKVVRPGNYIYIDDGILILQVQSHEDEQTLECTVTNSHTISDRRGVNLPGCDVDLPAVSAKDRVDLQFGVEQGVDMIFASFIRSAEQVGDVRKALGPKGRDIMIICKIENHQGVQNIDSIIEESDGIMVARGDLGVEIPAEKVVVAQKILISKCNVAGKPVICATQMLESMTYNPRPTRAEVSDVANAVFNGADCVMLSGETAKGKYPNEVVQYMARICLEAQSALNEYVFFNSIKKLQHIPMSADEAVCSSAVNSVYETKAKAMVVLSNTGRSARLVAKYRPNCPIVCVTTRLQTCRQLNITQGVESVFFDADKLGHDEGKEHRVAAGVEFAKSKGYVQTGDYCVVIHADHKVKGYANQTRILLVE

Activity change, negative = inhibition, inactive:
CC(=O)Nc1cccc(S(=O)(=O)Nc2ccc(C)c(C)c2)c1 1.41%
O=C1c2ccccc2C(=O)N1Cc1cccnc1 -2.71%
Cc1ccc(NS(=O)(=O)c2cc3c(cc2F)NC(=O)CC3)cc1C -3.34%
COc1ccc(-c2nc3cccc(C)n3c2Nc2ccc(C)cc2)cc1 1.54%
Nc1cc(S(=O)(=O)N2CCN(S(=O)(=O)c3ccc4c(c3)OCCO4)CC2)ccn1 3.64%
Cc1cc(C)c2ccc(C3C(=O)c4ccc(O)cc4C3=O)nc2c1 (centres undefined) -13.6%
Cc1ccc(Nc2c(-c3ccc(C)o3)nc3ccccn23)cc1 16.8%
O=C1NS(=O)(=O)c2cc(Cl)ccc21 -0.814%
O=C1CCc2cc(S(=O)(=O)Nc3ccncc3)ccc2N1 -1.99%
Cc1ccc(Nc2c(-c3ccsc3)nc3c(C)cccn23)cc1 -12%
Cc1ccc(NS(=O)(=O)c2cc3c(cc2N(C)C)NC(=O)CC3)cc1C 5.95%
Cc1ccc2nc(-c3cccs3)c(Nc3ccccc3)n2c1 -3.68%
Cc1ccc(NS(=O)(=O)c2cc3c(cc2Cl)NC(=O)CO3)cc1C 10.2%
O=C1c2ccccc2C(=O)N1c1ccc(Cl)cc1 13.2%
CC(=O)Nc1ccc(S(=O)(=O)Nc2ccc(C)c(C)c2)cc1 -4.95%

Potency, active:
O=S1(=O)N=C(Sc2cc(C(F)(F)F)cc(C(F)(F)F)c2)c2ccccc21 2.91 µM
O=C1c2ccccc2C(=O)C1c1nccc2ccccc12 18.3 µM
O=C1c2ccccc2C(=O)N1c1cc(=O)c2ccccc2[nH]1 3.26 µM
O=S1(=O)N=C(Oc2ccc3ccccc3c2)c2ccccc21 4.11 µM
